Source: ChEMBL document CHEMBL1157539, “Thousands of chemical starting points for antimalarial lead identification” (Nature, 2010)

These compounds were tested on Plasmodium falciparum (assay: GSK_TCMDC: Inhibition of Plasmodium falciparum 3D7 in whole red blood cells, using parasite LDH activity as an index of growth. Test compounds present at 2uM).
Format: functional
`COc1ccc2nccc([C@@H](O)CN3CCC(NCc4nc5c(cc4F)SCC(=O)N5)C(F)C3)c2c1.Cl` (some centres not stated) gave an Inhibition of 95%. `COc1ccccc1CN1CCC(NC(=O)c2ccc(-c3cccc(Cl)c3)s2)CC1.O=C(O)C(F)(F)F` gave an Inhibition of 84%. Work on `O=C(O)C(F)(F)F.c1ccc(C(c2ccccc2)N2CCC(NCc3ccc(OCCCN4CCCCC4)cc3)CC2)cc1` yielded an Inhibition of 100%. With `C=CCN(c1nc(NC)nc(NCc2c(OC)cccc2OC)n1)C1CCCC1` the Inhibition was 85%. Work on `OCCN1CCN(c2nc(Nc3cccc(F)c3)c3cnn(-c4ccccc4)c3n2)CC1` yielded an Inhibition of 100%. For `COc1cc2nc(C)nc(Nc3ccc(Oc4ccccc4)cc3)c2cc1OC.Cl`, the Inhibition was 100%. `C=CCn1c(Sc2ccc(C#N)c([N+](=O)[O-])c2)nnc1-c1cccc(Cl)c1` showed an Inhibition of 97%. `CC[C@H](C)CNC(=O)c1cncc(-c2ccc(CNC3Cc4ccccc4C3)cc2)c1.O=C(O)C(F)(F)F` gave an Inhibition of 100%. `COCCCNC(=N)c1ccc(NC(=O)c2ccc(C(=O)Nc3ccc(C(=N)NCCCOC)cc3)cc2)cc1.Cl` was tested, and the Inhibition was 100%. Compound `Cc1ccc(CN2CCCN(Cc3cccc(NC(=O)c4ccc(-c5ccccc5)cc4)c3)CC2)cc1C.O=C(O)C(F)(F)F` has an Inhibition of 84%. For `Cc1c(CCNC(=O)CCCN2CC(C)CC(C)C2)c2ccccc2n1C.Cl` (configuration not stated), the Inhibition was 87%. Work on `CCn1c(Sc2ccc(C#N)c([N+](=O)[O-])c2)nnc1-c1cc(OC)cc(OC)c1` yielded an Inhibition of 93%. For `Cl.O=C1CSc2ccc(CNC3CCN(CCc4c(Cl)cnc5ccc(F)cc45)CC3)nc2N1`, the Inhibition was 98%. `CSCCC(C(=O)O)N1C(=O)c2ccccc2C1=O` (configuration not stated) gave an Inhibition of 91%. `Br.CC(=O)CSC(C=Cc1ccc(N(C)C)cc1)=Nc1ccccc1` showed an Inhibition of 81%. For `Br.CC1(C)NC(N)=NC(=N)N1OCCSc1ccccc1`, the Inhibition was 95%. In the case of `CCc1ccc(C(=O)NC(=O)c2ccccc2O)cc1`, the Inhibition is reported as 95%. `Cc1onc(-c2c(Cl)cccc2Cl)c1C(=O)N1CCc2cc3nccc(N4CCN5CCC[C@H]5C4)c3cc21` was tested, and the Inhibition was 100%. Compound `Cc1cc(N2CCCC2)nc(Nc2ccc(NC(=O)COc3ccccc3)cc2)n1` has an Inhibition of 100%. With `C=C[C@]1(C)C[C@@H](OC(=O)CNC[C@@H](O)CN2C[C@H](c3ccnc4ccc(OC)nc34)OC2=O)[C@@]2(C)[C@@H]3C(=O)CC[C@@]3(CC[C@@H]2C)[C@@H](C)[C@@H]1O` the Inhibition was 89%. `O=C(NC1CCCCN(Cc2ccccc2O)C1)c1ccc(-c2ccccc2)cc1.O=C(O)C(F)(F)F` (configuration not stated) gave an Inhibition of 97%. `CCCCCCCN(Cc1ccc(OC(C)(C)C(=O)OCC)cc1)C(=O)Nc1ccccc1OCC` was tested, and the Inhibition was 93%. `CCn1cc(-c2cc(C(=O)Nc3ccc(OC)cc3C)c3ccccc3n2)c(C)n1` was tested, and the Inhibition was 97%. For `COc1ccc(CNCc2cccc(-c3ccc(-c4nc5cccc(C)c5[nH]4)cc3)c2)cc1.O=C(O)C(F)(F)F`, the Inhibition was 100%. With `CC(=O)Nc1ccc(C(=O)Nc2ccc(-c3cccc(-c4nc5ccccc5[nH]4)c3)cc2)cn1` the Inhibition was 99%. In the case of `O=C(Nc1ccc(Cn2ncc(N3CCNCC3)c(Cl)c2=O)cc1)Nc1ccc(-c2ccccc2)cc1.O=C(O)C(F)(F)F`, the Inhibition is reported as 98%. `O=C(/C=C/c1ccc(Cl)c(Cl)c1)NCCCCCN1CCCC(C(=O)Nc2cccc(Cl)c2)C1` (configuration not stated) showed an Inhibition of 99%. `Cl.O=C(Oc1ccc(C2CNCCc3c2cc(OC(=O)c2ccc(O)cc2)c(OC(=O)c2ccc(O)cc2)c3Cl)cc1)c1ccc(O)cc1` (configuration not stated) showed an Inhibition of 90%. `S=C(NCCc1ccccc1)Nc1ccc2ncsc2c1` was tested, and the Inhibition was 96%. With `Br.N=c1n(CCN2CCCCC2)c2ccccc2n1CC(=O)c1cccc([N+](=O)[O-])c1` the Inhibition was 94%. Compound `COc1ccc(NC(=O)[C@H](Cc2ccccc2)Nc2cc(C)nc(NCCc3cccs3)n2)cc1.O=C(O)C(F)(F)F` has an Inhibition of 100%. Work on `COc1ccc(CNC2CCN(c3ccc(NC(=O)c4cccc(Cl)c4)cc3)CC2)cc1OC` yielded an Inhibition of 96%. `Fc1cccc(Nc2nc(NCc3ccc4ccsc4c3)nc(Nc3cccc(F)c3)n2)c1` was tested, and the Inhibition was 94%. For `COc1ccc2c(c1)CCCC2NCCCCNC(=O)c1ccc(NC(=O)c2ccc(Cl)cc2)cc1` (configuration not stated), the Inhibition was 100%. `Nc1nccc2ccc(-c3ccncc3)cc12` was tested, and the Inhibition was 96%. Work on `COc1cccc(OC(C)(C)c2nc(N[C@@H](C)c3ccccc3)c3cn[nH]c3n2)c1` yielded an Inhibition of 89%. With `Cc1cc(F)ccc1-c1nc(Nc2ccncc2)c2ccn(C)c2n1` the Inhibition was 89%.
